Assay results: PubChem BioAssay
Active and inactive are the calls of the source. Unless noted, how the calls were made is not given here.

Columns and labels:
[1] = HepG2 liver cancer cell viability effects, profiling panel, resazurin fluorescence, 24 h, PK04 Diversity Set (AID 1172); details: higher = more signal
[2] = basal S. cerevisiae growth modulation, no modifier, primary screen, OD600, strain BY4716, 24 h, basal condition (AID 1173); details: OD600, 24 h, higher = more signal, called active from +8 up or from −8 down
[3] = MM1S myeloma cell viability, profiling panel, resazurin fluorescence, basal, 24 h, PK04 Diversity Set (AID 1174); details: higher = more signal, called active from +8 up or from −8 down;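 further: MM1S multiple myeloma cell line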
[4] = molecular target: Dihydroorotate dehydrogenase (quinone), mitochondrial (Plasmodium falciparum (isolate 3D7)) (UniProt Q08210); test: PfDHODH enzyme inhibitors, primary screen, biochemical, C-terminal His tag, absorbance 600 nm (AID 1175); details: DCIP absorbance 600 nm, higher = more signal, called active from +8 up or from −8 down;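 further: recombinant parasite enzyme with a five histidine tag at its C terminus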
[5] = P. aeruginosa biofilm formation inhibitors, primary screen, strain PAO1, LB-PBS medium, absorbance 600 nm (AID 1176); details: P. aeruginosa PAO1 growth/biofilm, A600, 12 h; higher = more signal
[6] = S. cerevisiae RM11-1a growth modifiers, primary screen, strain RM11-1a, OD600, basal, 24 h (AID 1177); details: OD600, 24 h, higher = more signal, called active from +8 up or from −8 down;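 further: cultures grown under basal conditions with no added stressor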
[7] = E. coli acrAB mutant growth effects, primary screen, E. coli filamentation inducers, strain DRC39, OD650, 24 h (AID 1178); details: higher = more signal, called active from +8 up or from −8 down;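 further: growth measured as culture turbidity by optical density at 650 nm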
[8] = E. coli acrAB mutant growth effects, primary screen, E. coli filamentation inducers, strain DRC39, OD650, 48 h (AID 1179);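 further: screen aims at cell division blockers that make cells filament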; details: E. coli DRC39 delta-acrAB growth, higher = more signal, called active from +8 up or from −8 down
[9] = RPMI8226 myeloma cell viability, profiling panel, resazurin fluorescence, basal, 24 h, PK04 Diversity Set (AID 1180); details: higher = more signal;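 further: RPMI8826 multiple myeloma cell line at 5000 cells per well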
[10] = molecular target: E3 ubiquitin-protein ligase XIAP (Homo sapiens) (UniProt P98170); test: XIAP binders, primary screen, biophysical, small-molecule microarray, fluorescence 635 nm (AID 1181); details: small-molecule microarray binding, higher = more signal;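 further: score merges 667 nm emission and signal to noise over triplicate slides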
[11] = system: XIP peptide (Xip251-270) binding; test: small-molecule binders of XIP peptide, primary screen, biochemical, small-molecule microarray, fluorescence 635/667 nm, 0.1 µg/mL protein (AID 1182); details: fluorescent protein binding, 635 nm, higher = more signal, called active from +8 up or from −8 down
[12] = system: XIP peptide (Xip251-270); test: small-molecule binders of XIP peptide, primary screen, biochemical, small-molecule microarray, fluorescence 635/667 nm, 0.5 µg/mL protein (AID 1183); details: small-molecule microarray binding, fluorescence 635 nm; higher = more signal
[13] = Plasmodium falciparum growth inhibition, primary screen, strain 3D7, DAPI fluorescence, 100 nL (AID 1184);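 further: parasites grown inside human red blood cells in medium with human serum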; details: P. falciparum 3D7 growth, 3 d, higher = more signal
[14] = molecular target: Homeobox protein Hox-A13 (Mus musculus) (UniProt Q62424); test: inhibitors of HoxA13-DNA binding, primary screen, biochemical, fluorescence polarization, labeled oligonucleotide (AID 1185); details: 15 min, higher = more signal, called active from +8 up or from −8 down
[15] = inhibitors of hydroxyurea-induced Chk1 phosphorylation, primary screen, imaging, HeLa, phospho-Chk1 antibody, percent positive cells (AID 1186); details: hydroxyurea-induced phospho-Chk1 immunofluorescence imaging, higher = more signal
[16] = inhibitors of hydroxyurea-induced Chk1 phosphorylation, primary screen, imaging, HeLa, phospho-Chk1 nuclear intensity (AID 1187); details: hydroxyurea-induced phospho-Chk1 immunofluorescence imaging, higher = more signal

Sequence of Dihydroorotate dehydrogenase (quinone), mitochondrial (Plasmodium falciparum (isolate 3D7)) (Q08210 whole entry, looked up): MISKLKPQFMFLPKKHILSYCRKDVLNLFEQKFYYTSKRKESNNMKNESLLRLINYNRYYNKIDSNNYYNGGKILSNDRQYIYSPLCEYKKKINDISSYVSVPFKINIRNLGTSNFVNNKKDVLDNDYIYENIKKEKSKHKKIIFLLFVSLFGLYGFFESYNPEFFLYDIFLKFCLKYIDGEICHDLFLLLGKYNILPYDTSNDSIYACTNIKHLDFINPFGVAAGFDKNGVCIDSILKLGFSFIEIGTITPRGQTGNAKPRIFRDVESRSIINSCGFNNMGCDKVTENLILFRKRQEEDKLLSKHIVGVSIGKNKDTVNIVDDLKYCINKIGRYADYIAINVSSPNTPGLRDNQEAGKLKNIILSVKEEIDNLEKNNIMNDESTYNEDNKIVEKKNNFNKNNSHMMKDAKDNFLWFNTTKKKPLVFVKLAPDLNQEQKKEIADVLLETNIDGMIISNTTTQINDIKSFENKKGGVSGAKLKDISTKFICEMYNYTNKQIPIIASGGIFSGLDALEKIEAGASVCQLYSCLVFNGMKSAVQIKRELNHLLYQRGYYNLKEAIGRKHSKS
Sequence of E3 ubiquitin-protein ligase XIAP (Homo sapiens) (P98170 whole entry, looked up): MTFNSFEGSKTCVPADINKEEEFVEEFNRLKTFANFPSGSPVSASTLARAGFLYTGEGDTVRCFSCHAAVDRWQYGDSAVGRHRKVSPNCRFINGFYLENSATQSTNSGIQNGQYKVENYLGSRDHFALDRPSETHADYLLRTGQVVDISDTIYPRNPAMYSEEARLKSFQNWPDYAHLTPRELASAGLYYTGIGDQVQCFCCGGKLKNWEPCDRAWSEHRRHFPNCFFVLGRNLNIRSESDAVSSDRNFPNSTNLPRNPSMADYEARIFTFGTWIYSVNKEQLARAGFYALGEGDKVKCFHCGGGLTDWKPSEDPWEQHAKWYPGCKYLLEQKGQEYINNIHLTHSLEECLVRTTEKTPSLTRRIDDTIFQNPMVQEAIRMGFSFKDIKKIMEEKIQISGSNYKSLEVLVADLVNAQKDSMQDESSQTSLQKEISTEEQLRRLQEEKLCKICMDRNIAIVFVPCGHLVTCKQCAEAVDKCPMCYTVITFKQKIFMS
Sequence of Homeobox protein Hox-A13 (Mus musculus) (Q62424 whole entry, looked up): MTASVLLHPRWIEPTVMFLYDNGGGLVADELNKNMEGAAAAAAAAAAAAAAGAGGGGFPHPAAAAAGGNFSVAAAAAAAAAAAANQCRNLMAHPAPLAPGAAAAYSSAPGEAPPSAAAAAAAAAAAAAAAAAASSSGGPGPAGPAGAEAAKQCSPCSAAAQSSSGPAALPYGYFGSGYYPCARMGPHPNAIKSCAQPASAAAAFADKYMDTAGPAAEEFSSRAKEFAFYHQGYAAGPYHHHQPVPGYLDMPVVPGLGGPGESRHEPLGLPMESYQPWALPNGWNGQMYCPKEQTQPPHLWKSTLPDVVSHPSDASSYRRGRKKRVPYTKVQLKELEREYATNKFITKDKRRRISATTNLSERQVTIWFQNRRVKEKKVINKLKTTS

Structure (SMILES)	z-score [1]	z-score [2]	z-score [3]	composite z-score [4]	z-score [5]	z-score [6]	z-score [7]	z-score [8]	z-score [9]	composite z-score [10]	composite z-score [11]	composite z-score [12]	z-score [13]	z-score [14]	z-score [15]	z-score [16]
COc1ccc([Si](C)(C)[C@@H]2[C@@H](CC(=O)N3Cc4ccccc4C[C@H]3CO)O[C@]3(C(=O)N(Cc4ccc(N5C(=O)c6cccc7cccc5c67)cc4)c4ccccc43)[C@H]2C)cc1	-0.542	-0.551 (inactive)	-0.717 (inactive)	-2.41 (inactive)	1 (inactive)	1.15 (inactive)	0.384 (inactive)	0.403 (inactive)	-0.221	-0.0773	0.685 (inactive)	0.747	-0.962	-1.98 (inactive)	0.143 (inactive)	0.973 (inactive)
CCOC(=O)C[C@H]1[C@H](OC(=O)c2ccc(-c3ccccc3)cc2)[C@@H](NC(=O)CC(C)C)c2cc(OCCCO)ccc2N1C(=O)c1ccc2ccccc2n1	1	-0.677 (inactive)	0.722 (inactive)	-1.31 (inactive)	-0.382 (inactive)	-0.248 (inactive)	0.102 (inactive)	0.327 (inactive)	0.517	-0.134	-0.349 (inactive)	0.381	-0.459	-2.19 (inactive)	0.319 (inactive)	0.571 (inactive)
COCCOC(=O)N1C(=O)[C@@]2(c3cc(C#CCCO)ccc31)[C@H](C(=O)Nc1nc3ccccc3s1)[C@H]1C(=O)O[C@H](c3ccccc3)[C@H](c3ccccc3)N1[C@@H]2c1ccc(O)cc1	-0.0461	1.26 (inactive)	-0.159 (inactive)	1.35 (inactive)	0.325 (inactive)	1.52 (inactive)	-0.356 (inactive)	-1.07 (inactive)	-0.358	-0.105	3.02 (inactive)	0.765	-1.45	-3.01 (inactive)	-0.225 (inactive)	-0.445 (inactive)
CC(C)[Si](C#C[Si](C(C)C)(C(C)C)C(C)C)(O[C@H](c1ccccc1)c1cn(Cc2ccccc2)nn1)C(C)C	0.918	1.6 (inactive)	0.869 (inactive)	0.367 (inactive)	0.0885 (inactive)	1.14 (inactive)	-0.177 (inactive)	0.662 (inactive)	1.43	0.0368	-0.464 (inactive)	-0.0753	-0.122	0.371 (inactive)	-0.269 (inactive)	-0.216 (inactive)
C=CC[C@]1(C(=O)N2CCOCC2)COC(c2ccc(OCCCO)cc2)=N1	1.31	-1.37 (inactive)	0.574 (inactive)	-0.214 (inactive)	0.124 (inactive)	-0.19 (inactive)	0.904 (inactive)	0.46 (inactive)	0.0543	0.0055	0.627 (inactive)	0.879	-0.813	-6.97 (inactive)	-0.374 (inactive)	-0.0405 (inactive)
COCC(=C=CC[C@H](O)c1ccccc1OCCO)C[C@H](O)c1ccccn1	0.839	-0.329 (inactive)	0.324 (inactive)	-2.09 (inactive)	0.354 (inactive)	-0.115 (inactive)	0.696 (inactive)	0.547 (inactive)	-0.543	-0.102	-0.488 (inactive)	0.0608	-0.259	-4.52 (inactive)	-2.25 (inactive)	-1.6 (inactive)
COc1ccc(C#Cc2ccc3c(c2)[C@]2(C(=O)N3)[C@H](C(=O)O)[C@H]3C(=O)O[C@H](c4ccccc4)[C@H](c4ccccc4)N3[C@@H]2c2ccc(O)cc2)cc1	-0.704	-1.07 (inactive)	0.239 (inactive)	-4.06 (inactive)	0.381 (inactive)	0.128 (inactive)	-0.0897 (inactive)	-0.94 (inactive)	-0.152	-0.209	1.14 (inactive)	-0.516	-1.47	-6.25 (inactive)	-0.366 (inactive)	-0.651 (inactive)
Cc1ccc(S[C@]2(C(=O)NCc3ccccc3)CC(=O)N(C3CCCCC3)[C@@H]2c2ccc(CO)cc2I)cc1	-0.636	-0.799 (inactive)	-1.82 (inactive)	-0.11 (inactive)	0.82 (inactive)	-0.505 (inactive)	0.509 (inactive)	0.323 (inactive)	-2.24	-0.0095	0.2 (inactive)	0.742	-2.17	-2.37 (inactive)	0.355 (inactive)	0.557 (inactive)
COCCOC(=O)N1C(=O)[C@@]2(c3ccccc31)[C@H](c1ccc(O)cc1)N1[C@H](c3ccccc3)[C@H](c3ccccc3)OC(=O)[C@H]1[C@@H]2C(=O)N1CCN(c2ncccn2)CC1	0.0716	0.353 (inactive)	-0.183 (inactive)	-0.18 (inactive)	2.33 (inactive)	-0.451 (inactive)	-0.838 (inactive)	-0.935 (inactive)	-0.0522	0.147	1.84 (inactive)	0.787	-1.16	-2.14 (inactive)	0.0666 (inactive)	0.651 (inactive)
